The campaign covered roughly 52,000 compounds. About 4,300 (8.3%) were called active. This is one part of a sample in which actives are shown more often than they occur. Rule as the data show it: active = survival mostly below about 52% (no sharp cut-off); inactive = mostly above about 56%.
Each compound was assayed on DeltatarO mutant (assay: S. aureus survival, RN4220 and DeltatarO strains – OD600, teichoic acid synthesis inhibitors, primary screen (AID 463173)). Details: S. aureus RN4220 wild type/DeltatarO growth, OD600, 18 h, active compounds read low, screened at 18.75 µg/mL (by protocol).
In the case of COc1ccc(C(=O)Nc2ccccc2-c2nc(-c3ccc(OC)cc3)no2)cc1, the survival is reported as 48% (inactive).
For CC(C)CSc1nnc(-c2ccccc2)c(-c2ccccc2)n1, the survival was -8% (active).
For COc1ccc(-c2noc(-c3ccc(NC4CCCC4)c([N+](=O)[O-])c3)n2)cc1, the survival was 108% (inactive).
For COc1cccc(Cc2nc3ccccc3nc2SCC(=O)Nc2ccccc2F)c1, the survival was 67% (inactive).
For Cn1cc(C(=O)NCc2ccccc2)c(=O)c2cc(S(=O)(=O)N3CCCCCC3)ccc21, the survival was 118% (inactive).
With O=C(C1=C(N2CCCCC2)c2ccccc2S(=O)(=O)N1)c1ccccc1 the survival was 94% (inactive).
For CCOc1ccc(-c2cc(-c3nc(-c4cc(OC)c(OC)c(OC)c4)no3)[nH]n2)cc1Cl, the survival was 96% (inactive).
In the case of Cc1sc2c(c1C)c(=O)n(Cc1ccccc1)c(=O)n2Cc1ccc(F)cc1, the survival is reported as 109% (inactive).
With COc1ccc2sc(N(Cc3cccnc3)C(=O)c3cccs3)nc2c1 the survival was 76% (inactive).
With CC(C)c1ccc(C2=CC(c3ccc(C(C)C)cc3)n3nnnc3N2)cc1 (configuration not stated) the survival was 67% (inactive).
With CCc1ccc(NC(=O)CSc2ccccn2)cc1 the survival was 89% (inactive).
In the case of CCCCOC(=O)c1ccc(NC(=O)CSc2nc3c(c(=O)[nH]2)CCC3)cc1, the survival is reported as 55% (inactive).
In the case of Cc1cccc(NC(=O)CSc2cn(CC(=O)N3CCOCC3)c3ccccc23)c1C, the survival is reported as 64% (inactive).
CCOC(=O)c1cnc2c(CC)cccc2c1NCCO was tested, and the survival was 95% (inactive).
COc1ccc(S(=O)(=O)c2cn(C)c3cc(N4CCOCC4)c(F)cc3c2=O)cc1 was tested, and the survival was 96% (inactive).
With COc1ccc(Cn2c(SCc3ccc(C(=O)NCc4ccc(C)cc4)cc3)nc3cccnc32)cc1 the survival was 58% (inactive).
With Cc1cccc(NC(=O)C(=O)NCCc2csc(-c3ccc(F)cc3)n2)c1C the survival was 83% (inactive).
Cc1ccc(C)c(Nc2nn3c(=O)c4cc5c(cc4nc3s2)OCO5)c1 was tested, and the survival was 37% (active).
In the case of O=C(NCc1ccc(Cl)cc1)c1cnc(N2CCCCC2)c2ccccc12, the survival is reported as 84% (inactive).
COc1cc(C2c3c(-c4ccccc4O)n[nH]c3C(=O)N2CCO)ccc1OCC(C)C (configuration not stated) was tested, and the survival was 99% (inactive).
For CCc1nnc2c3ccccc3nc(Nc3ccccc3OC)n12, the survival was 57% (inactive).
With Cc1cc(C)cc(NC(=O)CN(C)S(=O)(=O)c2ccc3c(c2)CCC(=O)N3)c1 the survival was 90% (inactive).
For Cn1cc(S(=O)(=O)N2CCCCCC2)cc1C(=O)Nc1ccccc1F, the survival was 88% (inactive).
In the case of COc1ccc(NC(=O)COCc2cc(-c3ccco3)on2)cc1Cl, the survival is reported as 112% (inactive).
In the case of Oc1ccc(/C=C/c2nc(-c3ccccc3O)n(-c3ccccc3)n2)c(O)c1, the survival is reported as -3% (active).
For COc1ccc(NC(=O)c2cc3nc(-c4ccc(Cl)c(Cl)c4)cc(C(F)(F)F)n3n2)c(OC)c1, the survival was 47% (active).
For COc1cc(NC(=O)CN2CCCN(S(=O)(=O)c3ccc(F)cc3)CC2)cc(OC)c1, the survival was 74% (inactive).
With COc1cc(/C=C/c2nc(C#N)c(NC3CCCCC3)o2)cc(OC)c1OC the survival was 32% (active).
In the case of CSc1nn(Cc2cccc(F)c2)c(N(C(C)=O)C(C)=O)c1S(=O)(=O)c1ccccc1, the survival is reported as 84% (inactive).
In the case of C/C(Cc1ccccc1)=N\NC(=O)c1cc(C(C)(C)C)[nH]n1, the survival is reported as 101% (inactive).
Cc1ccc(NC(=O)c2sc3nc(-c4cc5ccccc5oc4=O)[nH]c(=O)c3c2C)c(C)c1 was tested, and the survival was 39% (active).
For CCC(Oc1ccc(F)cc1)C(=O)Nc1cc(-c2ccc(C)cc2)no1 (configuration not stated), the survival was 54% (inactive).
With Cc1ccc(NC(=O)c2ccc(-c3cccc(Cl)c3C)o2)cc1 the survival was 1% (active).
CCOc1ccc(NC(=O)CSc2ncc3c(n2)-c2ccc(Cl)cc2N(Cc2ccccc2)S3(=O)=O)cc1 was tested, and the survival was 99% (inactive).
With CC(C)c1ccc(NC(c2nnc(-c3ccccc3)o2)c2ccc(F)cc2Cl)cc1 (configuration not stated) the survival was 84% (inactive).
For Fc1ccc(-c2ccc(CNCCSc3nnnn3-c3ccccc3)o2)cc1Cl, the survival was 39% (active).
In the case of CCOc1ccc(-c2cc(C(=O)NCc3ccc(C)cc3)c3ccccc3n2)cc1, the survival is reported as 87% (inactive).
Cc1cccc(CC2C(=O)Nc3ccccc32)c1 (configuration not stated) was tested, and the survival was 87% (inactive).
For CC1Cc2ccccc2N1C(=O)CSc1nnc(-c2ccccc2Cl)o1 (configuration not stated), the survival was 49% (active).
In the case of Cc1ccc(CNC(=O)c2c3c(nc4ccccc24)C(=O)N(C2CCCCC2)C3)cc1, the survival is reported as 91% (inactive).
With CCOC(=O)c1c(C)[nH]c(C)c1S(=O)(=O)N1CCCC(C(=O)NCc2cccc(OC)c2)C1 (configuration not stated) the survival was 78% (inactive).
In the case of Cc1cccc(N2CCN(S(=O)(=O)c3ccc4oc(=O)c5ncn(C)c5c4c3)CC2)c1C, the survival is reported as 77% (inactive).
For Cc1ccc(CC(=O)NCc2nc(-c3cccc(C)c3)no2)cc1, the survival was 69% (inactive).
In the case of Cc1ccc(OCC(=O)N(Cc2ccc(Cl)cc2)Cc2ccco2)cc1C, the survival is reported as 58% (inactive).
For O=C(NCc1ccccc1)c1nc(S(=O)(=O)Cc2ccccc2)ncc1Cl, the survival was 18% (active).
In the case of O=C(N/N=C/c1ccc(F)cc1)c1ccc(NC(=O)C2CC2)cc1, the survival is reported as 105% (inactive).
For Cc1cccc(CC(=O)N2CC(=O)Nc3ccc(C)cc3C2c2ccc(F)cc2)c1 (configuration not stated), the survival was 50% (inactive).
Cc1cccc(S(=O)Cc2ccc(C(=O)NC3CCCCCC3)o2)c1 (configuration not stated) was tested, and the survival was 81% (inactive).
Cc1ccc(CN(Cc2ccco2)C(=O)COc2c(C)cc(C)cc2C)cc1 was tested, and the survival was 54% (inactive).
CCCCN(CC)c1ncnc2c1sc1nc(N3CCOCC3)c3c(c12)CCCC3 was tested, and the survival was 35% (active).
With CCSc1ncc(Cl)c(C(=O)Nc2nc3ccc(OC)cc3s2)n1 the survival was 83% (inactive).
With CCc1ccc(CNc2ccc3c(c2)ncn3C(C)(C)C)cc1 the survival was -16% (active).
With CCN1Cc2cccc(C(=O)Nc3ccc(F)cc3)c2C1=O the survival was 129% (inactive).
For Cn1c(=O)[nH]c(=O)c2c1nc(CN1CCN(c3ccccc3F)CC1)n2Cc1ccc(F)cc1, the survival was 122% (inactive).
In the case of Cc1nc(N2CCCCC2)c(C#N)c2c1COC(C)(C)C2, the survival is reported as 81% (inactive).
In the case of COc1ccc(-c2cc(C(F)(F)F)n3nc(C(=O)Nc4cc(C)ccc4C)cc3n2)cc1, the survival is reported as 70% (inactive).
With CC(=O)c1ccc(NC(=O)c2noc3c2CSc2ccccc2-3)cc1 the survival was 54% (inactive).
For Cc1ccc(C)c(N2CCN(C(=O)C3CCN(S(=O)(=O)c4cn(C)cn4)CC3)CC2)c1, the survival was 64% (inactive).
For COc1cc(C(=O)Nc2cc(C)ccc2OCc2cc(=O)n3c(C)csc3n2)cc(OC)c1OC, the survival was 58% (inactive).
In the case of O=C(C1CCCCC1)N(Cc1cccnc1)c1nc2c(F)cc(F)cc2s1, the survival is reported as 88% (inactive).
For COc1ccccc1-c1cc2nc(C)c(CCC(=O)Nc3cc(C)ccc3C)c(C)n2n1, the survival was 60% (inactive).
With Cc1ccc(CNC(=O)CN2C(=O)CSc3c2c(C)nn3-c2ccccc2)cc1 the survival was 89% (inactive).
With COc1ccc(Cl)cc1NC(=O)CSc1cc(C)[nH]c(=O)n1 the survival was 80% (inactive).
In the case of Cc1cccc(-c2nc3c4ccccc4n(CC(=O)Nc4cccc(F)c4)c(=O)n3n2)c1, the survival is reported as 95% (inactive).
For CCOc1nc(NC(=O)NS(=O)(=O)Oc2ccccc2)nc(-c2ccccc2)n1, the survival was 70% (inactive).
CC(C)CCNC(=O)c1ccc2c(c1)nc1n2CCCCC1 was tested, and the survival was 86% (inactive).
With COc1ccc(-c2ccc(CCC(=O)O)n2CC(=O)Nc2cccc(C(F)(F)F)c2)cc1 the survival was 54% (active).
CC1(C)Oc2ccc3ccc(=O)oc3c2-c2cn[nH]c21 was tested, and the survival was 69% (inactive).
For Cc1ccc(-n2ncc3c(N4CCN(C)CC4)ncnc32)cc1, the survival was 81% (inactive).
For CCOc1ccc(S(=O)(=O)Nc2ccc(OC)c(Cl)c2)c2cccnc12, the survival was 70% (inactive).
In the case of Cc1cccc(N2C(=O)C(CC(=O)Nc3cccc(F)c3)N(Cc3cccs3)C2=O)c1 (configuration not stated), the survival is reported as 8% (active).
With Cc1ccc(-n2nc(C(=O)N3CCN(c4ccccc4F)CC3)c(=O)n(C)c2=O)cc1 the survival was 93% (inactive).
For CCOC(=O)c1cc(S(=O)(=O)Nc2cc(C)c(Cl)cc2OC)[nH]n1, the survival was 77% (inactive).
In the case of Cc1cc(C)c(NC(=O)Cn2c(=O)n(Cc3ccc(C(=O)NCc4ccco4)cc3)c(=O)c3sccc32)c(C)c1, the survival is reported as 173% (inactive).
For CCN(CC)c1cc(C)c2cc(NC(=O)c3ccc(F)cc3Cl)ccc2n1, the survival was 39% (active).
With COCCc1nn2c(=O)cc(COC(=O)c3ccccc3C)nc2s1 the survival was -5% (active).
For COc1ccc(Nc2cc(C)nc(-n3nc(C)cc3C)n2)cc1Cl, the survival was 81% (inactive).
CCOC(=O)c1ccccc1NC(=O)Cn1nnc2sc3c(c2c1=O)CCCC3 was tested, and the survival was 63% (inactive).
With Cc1ccc(N2CC(NC(=O)CCc3ccccc3)CC2=O)cc1 (configuration not stated) the survival was 20% (active).
With CCC(=O)N1CCc2cc(OC)c(OC)cc2C1COc1ccc2c(C)cc(=O)oc2c1 (configuration not stated) the survival was 136% (inactive).
Cc1ccc(S(=O)(=O)C2(C(=O)Nc3ccc(Cl)c(C(F)(F)F)c3)CC2)cc1 was tested, and the survival was 26% (inactive).
For COc1ccc(-c2noc(CNC(=O)c3cc(OC)c(OC)c(OC)c3)n2)cc1, the survival was 55% (inactive).
On1ccc2c(Br)cncc21 was tested, and the survival was 94% (inactive).
In the case of O=C(Cn1c(=O)oc2cc(Cl)ccc21)Nc1cccc(C(F)(F)F)c1, the survival is reported as 89% (inactive).
For CCS(=O)(=O)N1CCc2cc(C(=O)NCCc3ccc(OC)c(OC)c3)ccc21, the survival was 69% (inactive).
In the case of CCOc1ccc(C2=NC(c3cccs3)=Nc3ccc(C(C)C)cc3N2)cc1, the survival is reported as 58% (inactive).
For Cc1ccc(-c2cn3c(n2)sc2cc(C(=O)NCCCc4ccccc4)ccc23)cc1, the survival was 72% (inactive).
With CCc1ccccc1NC(=O)Cc1c(C(=O)O)[nH]c2ccc(Cl)cc12 the survival was 80% (inactive).
For CC1CCN(C(=O)c2c(NC(=O)c3ccccc3Cl)sc3c2CCC(C(C)(C)C)C3)CC1 (configuration not stated), the survival was 10% (active).
Cc1cccc(OCC(=O)Nc2ccc(S(=O)(=O)Nc3onc(C)c3C)cc2)c1C was tested, and the survival was 40% (active).
In the case of CCOc1ccc(NC(=O)CSC2=Nc3ccccc3C3=NC(CC(=O)NCc4ccco4)C(=O)N23)cc1 (configuration not stated), the survival is reported as 69% (inactive).
For CC1CCN(S(=O)(=O)c2ccc3c(c2)CCN3C(=O)Nc2ccc(Br)cc2)CC1, the survival was 69% (inactive).
CCn1c(C(=O)NCCc2ccc(OC)c(OC)c2)cc2sc(Cl)cc21 was tested, and the survival was 32% (active).
Cc1ccc(Cn2c(CCCNC(=O)c3ccco3)nc3ccccc32)cc1 was tested, and the survival was 77% (inactive).
For CCOc1cccc(CNc2ccc(O)cc2)c1OCc1ccccc1Cl, the survival was 68% (inactive).
In the case of O=C(CSC1=NC(=O)C(c2ccccc2)C(=O)N1)Nc1nncs1 (configuration not stated), the survival is reported as 70% (inactive).
Cc1nn(C)c2c1c(-c1ccccc1)cc(=O)n2Cc1ccccc1F was tested, and the survival was 109% (inactive).

— PubChem BioAssay AID463173 (ICCB-Longwood Screening Facility, Harvard Medical School, 2010)
